Assay results taken from the supplement of paper PMC6522484.
± gives the standard deviation of the averaged measurements.

What was measured:
[1] = test system: DLD1; assay: cell viability (CellTiter-Glo) relative to plate median (fraction of plate median); higher = more viable cells; conditions: 5 µM; treatment time 24 h; reporter: 7TFP
How it was run: (§1)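 Colorectal cancer lines with stably integrated lentiviral TCF/Wnt firefly luciferase reporters received library compounds at a final 5 µM, 24 h after seeding into 384-well plates, for a 24 h exposure. Reported figures are plate-median-normalised firefly luciferase or CellTiterGlo luminescence per well. They average two independent replicates.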

[2] = test system: HCT116; assay: as above; conditions: 5 µM; treatment time 24 h; reporter: TCF4/Wnt
How it was run: as §1

[3] = test system: SW480; assay: as above; conditions: 5 µM; treatment time 24 h; reporter: 7TFP
How it was run: as §1

[4] = test system: DLD1; assay: TCF/Wnt firefly luciferase reporter signal relative to plate median (fraction of plate median); higher = higher Wnt reporter signal; conditions: 5 µM; treatment time 24 h; reporter: 7TFP
How it was run: as §1

[5] = test system: SW480; assay: as above; conditions: 5 µM; treatment time 24 h; reporter: 7TFP
How it was run: as §1

| SMILES | cell viability [1] | cell viability [2] | cell viability [3] | TCF/Wnt firefly luciferase reporter signal [4] | TCF/Wnt firefly luciferase reporter signal [5] |
| --- | --- | --- | --- | --- | --- |
| C#C[C@]1(O)CC[C@H]2[C@@H]3CCC4=CC(=O)CC[C@]4(C)[C@H]3CC[C@@]21C | 1.02 ± 0.042 | 1.06 ± 0.021 | 0.962 ± 0.048 | 1.05 ± 0.064 | 1.05 ± 0.076 |
| C[CH2][Hg][S]c1ccccc1C(=O)[O-].[Na+] | 0.303 ± 0.39 | 0.378 ± 0.36 | 0.0225 ± 0.0017 | 0.274 ± 0.37 | 0.0216 ± 0.0027 |
| CC(=O)Nc1cc([As](=O)(O)O)ccc1O | 1.04 ± 0.064 | 0.994 ± 0.023 | 1.02 | 1.13 ± 0.085 | 0.973 ± 0.038 |
| CC(=O)O[C@H]1CC[C@@]2(C)C(=CC[C@@H]3[C@@H]2CC[C@]2(C)C(=O)CC[C@@H]32)C1 | 1.02 ± 0.075 | 1.03 ± 0.083 | 0.983 ± 0.025 | 0.944 ± 0.028 | 1.08 ± 0.092 |
| CCCCCCCCCCCCCCCC[n+]1ccccc1 | 0.885 ± 0.07 | 0.797 ± 0.13 | 0.95 ± 0.028 | 0.773 ± 0.062 | 0.661 ± 0.073 |
| COC(=O)C1=CO[C@@H](C)[C@@H]2CN3CC[C@@]4(C(=O)Nc5ccccc54)[C@H]3C[C@H]12 | 1.1 ± 0.085 | 1.07 ± 0.014 | 1.08 ± 0.035 | 1.02 ± 0.12 | 0.96 ± 0.028 |
| CC(=O)O[C@@H]1CC2C(C)(C)[C@H](O)C=C[C@]2(C)C2CC[C@]3(C)C(=CC(=O)O[C@H]3c3ccoc3)[C@@]21C (stereo partly drawn) [3-alpha-HYDROXYDEOXYGEDININ] | 1.08 ± 0.092 | 1.11 ± 0.014 | 1.08 ± 0.11 | 1.04 ± 0.097 | 0.943 ± 0.076 |
| CCOP(=S)(OCC)Oc1ccc2c(C)c(Cl)c(=O)oc2c1 | 0.989 ± 0.044 | 0.983 ± 0.14 | 0.9335 ± 0.005 | 0.928 ± 0.04 | 0.89 ± 0.012 |
| O=c1c(O)c(-c2ccc(O)c(O)c2)oc2c(O)c(O)cc(O)c12 | 0.905 ± 0.12 | 1.1 ± 0.085 | 0.9465 ± 0.00071 | 0.9395 ± 0.0035 | 0.916 ± 0.033 |
| CC(C)CCCC1(C)C=Cc2c(O)c3c(c(CCC(C)C)c2O1)OC12C(CC4CC1C(C)(C)OC2(CCC(C)C(=O)O)C4O)C3=O (stereo not given) | 1.08 ± 0.042 | 0.997 ± 0.0042 | 1.07 ± 0.092 | 1.06 ± 0.014 | 1.06 ± 0.092 |
| O=P1(NCCCl)OCCCN1CCCl (stereo not given) | 1.03 ± 0.079 | 0.996 ± 0.021 | 0.973 ± 0.053 | 0.999 ± 0.28 | 0.97 ± 0.086 |
| CNc1ccc(C(=O)CC(O)CCC(C)C2OC(=O)CC(O)CC(=O)CC(O)CC(O)CC(O)CC(O)CC3(O)CC(O)C(C(=O)OC)C(CC(O[C@@H]4O[C@H](C)[C@@H](O)[C@H](N)[C@@H]4O)/C=C/C=C/C=C/C=C/C=C/C=C/C=C/C2C)O3)cc1.COC(=O)C1C(O)CC2(O)CC(O)CC(O)CC(O)CC(O)CC(=O)CC(O)CC(=O)OC(C(C)CCC(O)CC(=O)c3ccc(N)cc3)C(C)/C=C/C=C/C=C/C=C/C=C/C=C/C=C/C(O[C@@H]3O[C@H](C)[C@@H](O)[C@H](N)[C@@H]3O)CC1O2 (stereo not given in full) | 0.932 ± 0.096 | 0.959 ± 0.011 | 0.962 ± 0.0085 | 0.85 ± 0.088 | 0.908 ± 0.023 |
| O=C1NC(=O)C(=O)C(=O)N1 | 1.01 ± 0.057 | 0.935 ± 0.063 | 0.945 ± 0.014 | 0.829 ± 0.03 | 0.901 ± 0.064 |
| CC1(C)C(=O)C=C[C@]2(C)[C@H]3CC[C@@]4(C)[C@H](c5ccoc5)OC(=O)[C@H]5O[C@]54[C@]3(C)[C@H](O)C[C@@H]12 | 1.01 ± 0.12 | 1.08 ± 0.028 | 0.989 ± 0.016 | 0.904 ± 0.028 | 0.972 ± 0.097 |
